Test in all cases: log2 fold change, soluble protein after heating vs DMSO (PISA); higher = thermal stabilisation; K562 cells, 10 uM, 30 min; active = over 0.2 and 3.5 SD of the protein, either way, in both replicates (recomputed)
Compound in assay [1]: NC(=O)Nc1cc(-c2cccc(F)c2)sc1C(=O)N[C@H]1CCCNC1
In outline: (§1)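 K562 cells at 2×10^6 cells/mL were treated for 30 min with 10 μM compound, and aliquots were heated for 3 min over 48°C-58°C before pooling. Extraction used PBS with 0.5% NP-40 at 4°C, and soluble protein was the supernatant after 21,000xg for 90 min, measured by TMTpro 16plex LC-MS/MS with channel sums equalised. Thermal stability values, relative to control samples and from duplicates, are log2 fold changes.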

Compound in assay [2]: NC(=O)c1cnc(N[C@@H]2CCCC[C@@H]2N)nc1Nc1cccc(-n2nccn2)c1
In outline: as §1

Compound in assay [3]: NC1(c2ccc(-c3nc4ccn5c(=O)[nH]nc5c4cc3-c3ccccc3)cc2)CCC1
In outline: as §1

Compound in assay [4]: NCC(=O)Nc1ccc(-n2nc(C(F)(F)F)cc2-c2ccc3c(ccc4ccccc43)c2)cc1
An outline of the steps: as §1

Compound in the next assay: Nc1ccccc1NC(=O)c1ccc(CNC(=O)OCc2cccnc2)cc1 [entinostat]
In outline: as §1

Compound in the next assay: O=C(CCCCCCC(=O)Nc1ccccc1)NO [vorinostat]
An outline of the steps:
as §1

Compound in a further assay: O=C(CCCCCCNC(=O)c1cnc(N(c2ccccc2)c2ccccc2Cl)nc1)NO [citarinostat]
An outline of the steps:
as §1

Compound in another assay: O=C(O)c1ccc2c(c1)nc(Nc1cccc(Cl)c1)c1ccncc12 [silmitasertib]
An outline of the steps:
as §1

Compound in assay [5]: O=C1NC(=O)C(c2cnc3ccccn23)=C1c1cn2c3c(cc(F)cc13)CN(C(=O)N1CCCCC1)CC2
An outline of the steps:
as §1

Compound in assay [6]: c1cc(OCCN2CCCCC2)cc(-c2n[nH]c3ccc(-c4nnc[nH]4)cc23)c1
An outline of the steps: as §1

Compound in the next assay: c1cn2cc(-c3ccc4cn[nH]c4c3)nc(Nc3ccc(N4CCOCC4)cc3)c2n1 [entospletinib]
In outline:
as §1

The full data set covers some 7,900 targets. This sample favours those with a hit. About 0.6% of all pairs of compound and target were hits. Values without a mark were called inactive.

UniProt Q71RC2, sequence (Q71RC2 whole entry, looked up): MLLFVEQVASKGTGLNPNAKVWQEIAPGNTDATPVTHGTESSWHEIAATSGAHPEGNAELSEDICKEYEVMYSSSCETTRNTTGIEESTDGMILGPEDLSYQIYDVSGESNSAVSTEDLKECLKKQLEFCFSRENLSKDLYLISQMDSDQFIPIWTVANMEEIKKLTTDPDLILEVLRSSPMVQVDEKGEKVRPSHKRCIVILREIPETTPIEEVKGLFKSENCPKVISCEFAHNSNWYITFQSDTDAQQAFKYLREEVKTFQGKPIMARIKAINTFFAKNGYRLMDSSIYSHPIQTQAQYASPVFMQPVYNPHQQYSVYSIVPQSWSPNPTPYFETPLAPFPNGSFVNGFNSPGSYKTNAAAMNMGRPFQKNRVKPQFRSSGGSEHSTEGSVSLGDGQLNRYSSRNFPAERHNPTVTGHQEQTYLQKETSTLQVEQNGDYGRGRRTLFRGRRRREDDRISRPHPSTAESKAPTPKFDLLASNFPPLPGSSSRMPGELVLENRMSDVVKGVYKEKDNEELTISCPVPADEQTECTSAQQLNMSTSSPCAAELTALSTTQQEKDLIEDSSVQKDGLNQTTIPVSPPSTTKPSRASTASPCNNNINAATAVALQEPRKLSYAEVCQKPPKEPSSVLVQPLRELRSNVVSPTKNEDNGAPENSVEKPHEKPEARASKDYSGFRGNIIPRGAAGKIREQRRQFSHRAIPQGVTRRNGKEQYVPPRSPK
UniProt Q9H3F6, sequence (Q9H3F6 whole entry, looked up): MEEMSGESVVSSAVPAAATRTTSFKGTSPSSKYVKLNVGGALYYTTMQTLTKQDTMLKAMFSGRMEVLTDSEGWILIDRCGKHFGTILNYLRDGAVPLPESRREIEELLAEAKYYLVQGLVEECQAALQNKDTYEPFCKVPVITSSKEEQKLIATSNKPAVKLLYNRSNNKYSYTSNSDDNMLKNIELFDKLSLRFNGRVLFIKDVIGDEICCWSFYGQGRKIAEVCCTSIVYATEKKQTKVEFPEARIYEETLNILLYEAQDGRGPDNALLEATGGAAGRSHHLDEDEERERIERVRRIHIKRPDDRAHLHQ
UniProt P45984, sequence (P45984 whole entry, looked up): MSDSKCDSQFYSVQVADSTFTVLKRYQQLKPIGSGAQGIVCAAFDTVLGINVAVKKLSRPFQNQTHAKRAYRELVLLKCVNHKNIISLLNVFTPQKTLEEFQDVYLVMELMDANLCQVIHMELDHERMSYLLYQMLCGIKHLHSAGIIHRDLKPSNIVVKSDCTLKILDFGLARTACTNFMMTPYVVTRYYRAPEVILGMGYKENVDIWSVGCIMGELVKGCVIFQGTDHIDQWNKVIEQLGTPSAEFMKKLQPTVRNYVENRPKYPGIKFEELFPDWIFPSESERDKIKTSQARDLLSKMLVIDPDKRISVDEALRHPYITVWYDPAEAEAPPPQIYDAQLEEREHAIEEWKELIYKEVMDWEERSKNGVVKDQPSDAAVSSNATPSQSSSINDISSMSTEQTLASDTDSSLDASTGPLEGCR
UniProt P11717, sequence (P11717 whole entry, looked up): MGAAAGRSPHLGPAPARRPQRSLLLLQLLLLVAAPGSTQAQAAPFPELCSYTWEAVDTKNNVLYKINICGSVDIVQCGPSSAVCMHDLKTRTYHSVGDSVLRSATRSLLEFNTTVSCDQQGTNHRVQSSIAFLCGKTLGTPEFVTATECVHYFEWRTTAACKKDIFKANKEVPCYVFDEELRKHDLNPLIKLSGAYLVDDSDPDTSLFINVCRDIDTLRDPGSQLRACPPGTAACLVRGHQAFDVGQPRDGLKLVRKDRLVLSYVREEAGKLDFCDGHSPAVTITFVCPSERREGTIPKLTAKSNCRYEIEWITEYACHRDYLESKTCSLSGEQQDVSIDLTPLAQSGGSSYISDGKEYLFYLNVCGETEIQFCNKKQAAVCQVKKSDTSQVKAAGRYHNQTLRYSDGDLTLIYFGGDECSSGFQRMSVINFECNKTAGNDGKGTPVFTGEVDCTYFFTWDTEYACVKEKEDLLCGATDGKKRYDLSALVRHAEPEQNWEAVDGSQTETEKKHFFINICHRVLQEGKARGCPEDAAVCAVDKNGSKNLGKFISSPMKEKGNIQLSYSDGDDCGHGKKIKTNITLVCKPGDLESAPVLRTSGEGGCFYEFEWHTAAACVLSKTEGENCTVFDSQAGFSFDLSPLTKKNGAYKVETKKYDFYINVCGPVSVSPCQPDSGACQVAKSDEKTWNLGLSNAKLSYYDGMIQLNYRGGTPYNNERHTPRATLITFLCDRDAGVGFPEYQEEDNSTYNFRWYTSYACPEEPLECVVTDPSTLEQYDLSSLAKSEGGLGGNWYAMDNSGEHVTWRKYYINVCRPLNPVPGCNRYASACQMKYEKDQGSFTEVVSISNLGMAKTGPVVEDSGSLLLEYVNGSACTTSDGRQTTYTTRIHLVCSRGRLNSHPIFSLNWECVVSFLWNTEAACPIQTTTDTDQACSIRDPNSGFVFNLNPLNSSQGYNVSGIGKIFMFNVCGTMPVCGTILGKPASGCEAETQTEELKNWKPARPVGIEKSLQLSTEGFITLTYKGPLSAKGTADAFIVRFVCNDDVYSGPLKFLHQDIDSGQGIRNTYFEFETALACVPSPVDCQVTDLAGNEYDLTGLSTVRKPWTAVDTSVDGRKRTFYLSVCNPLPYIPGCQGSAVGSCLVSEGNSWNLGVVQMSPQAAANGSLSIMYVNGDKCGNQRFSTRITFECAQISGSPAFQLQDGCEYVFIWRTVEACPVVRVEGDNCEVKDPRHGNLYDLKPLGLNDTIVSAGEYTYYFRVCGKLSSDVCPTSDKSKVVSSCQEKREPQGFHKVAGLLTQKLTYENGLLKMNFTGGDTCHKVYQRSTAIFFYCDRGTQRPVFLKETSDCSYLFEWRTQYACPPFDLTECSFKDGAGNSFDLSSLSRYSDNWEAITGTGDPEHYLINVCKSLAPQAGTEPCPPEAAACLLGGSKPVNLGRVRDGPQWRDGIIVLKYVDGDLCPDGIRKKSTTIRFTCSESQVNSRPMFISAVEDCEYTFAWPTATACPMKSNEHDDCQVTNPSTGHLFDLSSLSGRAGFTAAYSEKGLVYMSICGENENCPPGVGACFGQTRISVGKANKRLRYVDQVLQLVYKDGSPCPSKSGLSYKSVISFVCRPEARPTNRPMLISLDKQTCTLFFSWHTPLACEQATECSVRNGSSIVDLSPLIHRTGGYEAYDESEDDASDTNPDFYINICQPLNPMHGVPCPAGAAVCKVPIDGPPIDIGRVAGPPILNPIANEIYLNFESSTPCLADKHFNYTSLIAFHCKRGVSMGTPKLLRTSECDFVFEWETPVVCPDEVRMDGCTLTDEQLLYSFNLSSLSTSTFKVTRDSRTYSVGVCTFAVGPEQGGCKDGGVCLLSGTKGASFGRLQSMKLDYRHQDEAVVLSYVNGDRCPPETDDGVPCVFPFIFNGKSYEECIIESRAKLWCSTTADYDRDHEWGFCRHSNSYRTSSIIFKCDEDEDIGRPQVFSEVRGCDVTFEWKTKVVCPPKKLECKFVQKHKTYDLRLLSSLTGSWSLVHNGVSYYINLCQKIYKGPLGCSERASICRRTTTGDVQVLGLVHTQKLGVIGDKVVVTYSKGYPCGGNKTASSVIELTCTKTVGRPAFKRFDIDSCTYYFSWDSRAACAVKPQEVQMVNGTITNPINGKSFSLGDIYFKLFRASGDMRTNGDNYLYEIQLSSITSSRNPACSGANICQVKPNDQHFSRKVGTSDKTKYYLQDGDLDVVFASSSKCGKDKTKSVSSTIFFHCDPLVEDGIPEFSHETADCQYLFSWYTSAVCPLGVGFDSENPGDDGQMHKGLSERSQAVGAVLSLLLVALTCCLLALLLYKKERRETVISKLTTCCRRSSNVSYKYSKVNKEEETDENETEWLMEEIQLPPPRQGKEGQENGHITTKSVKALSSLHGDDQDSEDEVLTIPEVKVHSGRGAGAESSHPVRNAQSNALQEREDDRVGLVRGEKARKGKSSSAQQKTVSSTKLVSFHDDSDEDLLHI
UniProt O14733, sequence (O14733 whole entry, looked up): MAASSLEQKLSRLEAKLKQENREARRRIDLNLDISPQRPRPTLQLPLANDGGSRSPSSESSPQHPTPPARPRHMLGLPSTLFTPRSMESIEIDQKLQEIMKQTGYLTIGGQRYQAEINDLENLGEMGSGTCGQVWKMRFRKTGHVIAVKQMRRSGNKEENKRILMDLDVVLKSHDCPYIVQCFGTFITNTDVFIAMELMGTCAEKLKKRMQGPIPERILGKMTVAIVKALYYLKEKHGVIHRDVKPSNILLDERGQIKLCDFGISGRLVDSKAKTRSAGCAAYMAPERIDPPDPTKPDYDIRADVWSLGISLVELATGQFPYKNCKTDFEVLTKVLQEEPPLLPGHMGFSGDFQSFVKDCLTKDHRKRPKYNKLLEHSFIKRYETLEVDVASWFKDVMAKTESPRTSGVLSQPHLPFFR
UniProt Q08431, sequence (Q08431 whole entry, looked up): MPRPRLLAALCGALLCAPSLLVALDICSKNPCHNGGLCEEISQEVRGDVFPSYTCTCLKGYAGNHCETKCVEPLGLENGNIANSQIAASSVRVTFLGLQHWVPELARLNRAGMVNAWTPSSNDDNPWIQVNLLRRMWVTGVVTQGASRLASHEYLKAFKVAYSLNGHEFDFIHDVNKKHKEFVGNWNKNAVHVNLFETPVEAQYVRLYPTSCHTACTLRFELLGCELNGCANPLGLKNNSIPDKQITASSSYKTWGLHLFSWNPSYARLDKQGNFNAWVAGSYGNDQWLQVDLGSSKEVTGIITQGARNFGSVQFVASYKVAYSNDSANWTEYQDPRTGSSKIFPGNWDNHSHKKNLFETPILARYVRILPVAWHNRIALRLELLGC
UniProt P10620, sequence (P10620 whole entry, looked up): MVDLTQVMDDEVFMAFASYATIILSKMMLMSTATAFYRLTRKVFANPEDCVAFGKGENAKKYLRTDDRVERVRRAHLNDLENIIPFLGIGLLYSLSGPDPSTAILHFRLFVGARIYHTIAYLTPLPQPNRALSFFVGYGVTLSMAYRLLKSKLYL

For the target MFGE8 (UniProt Q08431), the log2 fold change in assay [1] is -0.163; in assay [2], -0.058; in assay [3], 0.049; in assay [4] it was 0.125; with entinostat, -0.082; with vorinostat, 0.03. In addition, the log2 fold change with citarinostat was -0.036; in the assay with silmitasertib, 0.117; in assay [5], 0.007; in assay [6] it was -0.029; with entospletinib, 0.065.

Consider ILK (UniProt Q13418), for which the log2 fold change was -0.236 in assay [1]; -0.125 in assay [2]; -0.07 in assay [3]; -0.095 in assay [4]; -0.149 with entinostat; 0.083 with vorinostat. In addition, the log2 fold change with citarinostat is -0.006; with silmitasertib, -0.003; in [5], -0.036; in [6] it was -0.048; with entospletinib, 0.074.

Take MAP2K7 isoform 4 (UniProt O14733): the log2 fold change in assay [1] is 0.008; in assay [2] it was -0.051; in assay [3], -0.078; in assay [4], -0.015; with entinostat, 0.015; with vorinostat it was 0.084. The log2 fold change with citarinostat is 0.041; with silmitasertib it was -0.019; in assay [5] it was -0.052; in assay [6] it was -0.044; with entospletinib, -0.009.

MAPK9 (UniProt P45984): the log2 fold change is -0.058 in assay [1]; -0.023 in assay [2]; -0.053 in assay [3]; -0.022 in assay [4]; -0.028 with entinostat; -0.058 with vorinostat. The log2 fold change with citarinostat was -0.022; with silmitasertib it was -0.012; in [5], -0.102; in [6] it was 0.187; with entospletinib, -0.069.

For METTL18 (UniProt O95568), the log2 fold change was -0.028 in assay [1]; 0.008 in assay [2]; -0.034 in [3]; 0.023 in assay [4]; -0.02 in the assay with entinostat; 0.041 in the assay with vorinostat. Further, the log2 fold change in the assay with citarinostat was -0.046; with silmitasertib it was 0.03; in assay [5] it was 0; in [6] it was -0.016; with entospletinib, 0.072.

Regarding IGF2R (UniProt P11717), the log2 fold change in assay [1] was -0.032; in [2], 0.03; in [3], -0.546 (active); in [4] it was 0.006; with entinostat, -0.008; with vorinostat it was 0. Moreover, the log2 fold change with citarinostat is 0.07; with silmitasertib it was 0.021; in [5], -0.063; in assay [6], -0.184; with entospletinib, -0.004.

As to ILVBL (UniProt A1L0T0), the log2 fold change was -0.053 in assay [1]; -0.036 in assay [2]; -0.022 in assay [3]; -0.007 in assay [4]; -0.041 in the assay with entinostat; 0.002 with vorinostat. The log2 fold change is 0.064 with citarinostat; -0.008 in the assay with silmitasertib; -0.009 in assay [5]; -0.064 in assay [6]; -0.028 with entospletinib.

As to KDM5D isoform 3 (UniProt Q9BY66), the log2 fold change in [1] is -0.038; in [2], -0.012; in [3], -0.134; in [4], -0.025; with entinostat, 0.135; with vorinostat, 0.006. In addition, the log2 fold change was 0.198 with citarinostat; 0.176 in the assay with silmitasertib; 0 in assay [5]; -0.096 in [6]; -0.056 with entospletinib.

For the target MGST1 (UniProt P10620), the log2 fold change is -0.025 in assay [1]; -0.024 in assay [2]; -0.035 in assay [3]; 0.163 in [4]; 0.031 with entinostat; 0.027 in the assay with vorinostat. Moreover, the log2 fold change with citarinostat was -0.065; with silmitasertib, 0.036; in assay [5], -0.086; in assay [6], 0.122; in the assay with entospletinib, 0.051.

For KPNB1 (UniProt Q14974), the log2 fold change in assay [1] is 0.025; in [2], -0.087; in assay [3], -0.073; in [4], -0.037; with entinostat, 0.055; with vorinostat it was 0.038. Moreover, the log2 fold change with citarinostat was 0.097; in the assay with silmitasertib, 0.099; in assay [5], 0.068; in assay [6], -0.059; with entospletinib, 0.078.

With KLHDC4 (UniProt Q8TBB5), the log2 fold change is 0.013 in assay [1]; -0.006 in assay [2]; 0.224 in [3]; -0.105 in assay [4]; -0.055 in the assay with entinostat; -0.014 with vorinostat. Also, the log2 fold change was 0.042 with citarinostat; -0.003 in the assay with silmitasertib; 0.125 in assay [5]; -0.036 in assay [6]; 0.065 with entospletinib.

Take KCTD10 (UniProt Q9H3F6): the log2 fold change in assay [1] was 0.065; in assay [2] it was 0.226; in [3] it was 0.028; in assay [4], 0.077; with entinostat, -0.014; in the assay with vorinostat it was -0.001. The log2 fold change with citarinostat was -0.05; with silmitasertib, -0.042; in [5] it was -0.088; in assay [6], -0.025; with entospletinib, 0.047.

On to LARP4 isoform 4 (UniProt Q71RC2), for which the log2 fold change is -0.034 in assay [1]; -0.094 in [2]; 0.084 in assay [3]; 0.048 in assay [4]; 0.037 with entinostat; 0.133 with vorinostat. Moreover, the log2 fold change in the assay with citarinostat was -0.004; with silmitasertib, 0.043; in [5], 0.009; in assay [6], -0.116; in the assay with entospletinib, 0.095.

For the origin of these results see the supplement of paper PMC10849652.
